This is an account of results in PMC7862700, “An all-to-all approach to the identification of sequence-specific readers for epigenetic DNA modifications on cytosine”.

Test in all cases: DAPPL (digital affinity profiling via proximity ligation, sequencing); 10 mM Tris-HCl pH 7.5, 50 mM NaCl, 1 mM DTT, 4% glycerol, room temperature, 30 min; GST-TFs on glutathione beads, 16-mer random dsDNA library, 0.1% formaldehyde crosslink after washing; high values mean tight binding
Settings in all cases: protein: recombinant; tags: N-terminal GST; dsDNA, one strand shown

One assay has as its target T1, FLI1 (Homo sapiens, UniProt Q01543 1-452).
T1 sequence: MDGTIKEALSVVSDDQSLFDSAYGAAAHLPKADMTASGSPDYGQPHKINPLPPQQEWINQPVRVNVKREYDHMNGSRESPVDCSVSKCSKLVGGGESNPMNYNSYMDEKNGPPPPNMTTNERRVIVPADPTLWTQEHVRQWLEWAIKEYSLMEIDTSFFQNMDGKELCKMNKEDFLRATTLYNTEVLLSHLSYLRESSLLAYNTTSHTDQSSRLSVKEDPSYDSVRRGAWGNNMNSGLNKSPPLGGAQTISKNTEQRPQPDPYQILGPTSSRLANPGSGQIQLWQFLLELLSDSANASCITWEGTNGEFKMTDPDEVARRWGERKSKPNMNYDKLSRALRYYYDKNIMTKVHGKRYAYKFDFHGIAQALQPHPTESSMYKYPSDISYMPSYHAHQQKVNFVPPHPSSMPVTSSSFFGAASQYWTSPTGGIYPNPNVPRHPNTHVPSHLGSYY
The method, boiled down: (§1)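 A tag-only sample was pooled with DNA-barcoded human transcription factors that had been expressed in yeast as GST fusions and captured on glutathione beads. The pools were incubated for 30 min at room temperature with 200 nmole of a random double-stranded 16-mer DNA library in Tris/NaCl/DTT/glycerol buffer, then washed, crosslinked with 0.1% formaldehyde, proximity-ligated (BsaI/T4 ligase, 1 h, 37 °C), PCR-amplified and sequenced on an Illumina NextSeq500. Binding signal is each hexamer's read frequency for a factor divided by its frequency for the tag-only sample.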

Another assay deals with T2, ELK1 (Homo sapiens, UniProt P19419 1-428).
T2 sequence: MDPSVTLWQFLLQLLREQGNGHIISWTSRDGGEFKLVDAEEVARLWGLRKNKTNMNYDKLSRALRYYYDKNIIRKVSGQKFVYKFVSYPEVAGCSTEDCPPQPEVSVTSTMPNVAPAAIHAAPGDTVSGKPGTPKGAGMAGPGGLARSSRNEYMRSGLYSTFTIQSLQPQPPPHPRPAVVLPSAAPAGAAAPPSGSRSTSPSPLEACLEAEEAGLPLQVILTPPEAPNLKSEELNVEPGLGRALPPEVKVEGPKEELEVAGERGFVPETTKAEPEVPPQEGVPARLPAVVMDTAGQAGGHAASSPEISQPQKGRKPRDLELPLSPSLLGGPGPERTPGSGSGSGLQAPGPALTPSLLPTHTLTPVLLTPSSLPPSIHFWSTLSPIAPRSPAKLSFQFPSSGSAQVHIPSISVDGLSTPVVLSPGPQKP
The method, boiled down: as §1

The next assay concerns the target T3, GABPA (Homo sapiens, UniProt Q06546 1-454).
T3 sequence: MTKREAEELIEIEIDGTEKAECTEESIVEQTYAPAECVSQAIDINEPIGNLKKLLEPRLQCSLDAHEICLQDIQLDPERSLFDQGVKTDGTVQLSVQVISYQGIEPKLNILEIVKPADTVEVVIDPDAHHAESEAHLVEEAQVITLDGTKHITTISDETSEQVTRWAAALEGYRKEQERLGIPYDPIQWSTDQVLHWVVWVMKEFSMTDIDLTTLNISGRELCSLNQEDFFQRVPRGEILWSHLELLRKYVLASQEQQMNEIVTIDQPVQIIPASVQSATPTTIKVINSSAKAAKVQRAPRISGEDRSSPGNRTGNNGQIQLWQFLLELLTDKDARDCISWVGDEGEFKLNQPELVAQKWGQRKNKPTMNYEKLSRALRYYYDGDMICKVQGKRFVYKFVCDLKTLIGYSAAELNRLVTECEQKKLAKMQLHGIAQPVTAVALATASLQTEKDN
The method, boiled down: as §1

Another assay concerns the target T4, ERG (Homo sapiens, UniProt P11308 1-479).
T4 sequence: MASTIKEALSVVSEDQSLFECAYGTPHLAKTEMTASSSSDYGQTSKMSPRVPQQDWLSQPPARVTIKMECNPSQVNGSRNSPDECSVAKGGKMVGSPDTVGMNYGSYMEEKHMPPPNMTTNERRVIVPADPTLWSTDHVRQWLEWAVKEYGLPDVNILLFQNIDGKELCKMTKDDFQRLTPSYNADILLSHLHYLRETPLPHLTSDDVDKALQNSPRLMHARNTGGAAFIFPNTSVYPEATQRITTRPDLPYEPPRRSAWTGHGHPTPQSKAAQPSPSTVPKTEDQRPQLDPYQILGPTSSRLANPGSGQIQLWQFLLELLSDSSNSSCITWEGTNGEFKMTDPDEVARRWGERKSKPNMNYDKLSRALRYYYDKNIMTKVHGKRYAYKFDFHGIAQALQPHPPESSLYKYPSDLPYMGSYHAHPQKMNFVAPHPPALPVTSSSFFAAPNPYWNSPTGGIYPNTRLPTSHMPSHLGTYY
The method in brief: as §1

The target of the next assay is ELF1 (Homo sapiens, UniProt P32519 1-619). The method in brief: as §1
ELF1, sequence (P32519 whole entry): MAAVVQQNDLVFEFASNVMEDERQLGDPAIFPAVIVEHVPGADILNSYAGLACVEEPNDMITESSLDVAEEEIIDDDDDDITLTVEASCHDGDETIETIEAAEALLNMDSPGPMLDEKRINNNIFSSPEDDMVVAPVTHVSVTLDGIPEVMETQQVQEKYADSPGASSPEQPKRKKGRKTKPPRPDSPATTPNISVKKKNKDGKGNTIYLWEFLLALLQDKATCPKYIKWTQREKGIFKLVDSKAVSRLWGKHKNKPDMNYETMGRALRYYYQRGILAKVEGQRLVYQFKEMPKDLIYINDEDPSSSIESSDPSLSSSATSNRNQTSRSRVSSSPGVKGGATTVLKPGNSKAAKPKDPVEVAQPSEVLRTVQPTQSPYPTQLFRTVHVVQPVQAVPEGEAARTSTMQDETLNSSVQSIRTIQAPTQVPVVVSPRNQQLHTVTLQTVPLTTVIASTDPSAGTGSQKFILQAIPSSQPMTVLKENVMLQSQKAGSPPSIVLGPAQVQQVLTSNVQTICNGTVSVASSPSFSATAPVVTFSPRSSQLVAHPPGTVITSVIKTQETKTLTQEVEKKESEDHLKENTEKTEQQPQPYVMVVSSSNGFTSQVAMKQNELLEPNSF
The next assay deals with T5, EHF (Homo sapiens, UniProt Q9NZC4 1-300).
T5 sequence: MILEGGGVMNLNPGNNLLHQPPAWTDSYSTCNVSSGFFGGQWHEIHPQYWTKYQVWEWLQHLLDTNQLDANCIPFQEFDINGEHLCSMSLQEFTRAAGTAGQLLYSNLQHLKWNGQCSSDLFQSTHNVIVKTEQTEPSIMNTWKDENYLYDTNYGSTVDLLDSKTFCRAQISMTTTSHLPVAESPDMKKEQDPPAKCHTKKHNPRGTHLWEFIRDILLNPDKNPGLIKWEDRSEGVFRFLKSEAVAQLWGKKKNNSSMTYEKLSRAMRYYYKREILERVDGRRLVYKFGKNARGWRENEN
The method in brief:
as §1

Another assay concerns the target SPI1 (Homo sapiens, UniProt P17947 1-270). The method in brief:
as §1

The target in a further assay is SPIB (Homo sapiens, UniProt Q01892 1-262). The method, boiled down: as §1
SPIB, sequence (Q01892 whole entry): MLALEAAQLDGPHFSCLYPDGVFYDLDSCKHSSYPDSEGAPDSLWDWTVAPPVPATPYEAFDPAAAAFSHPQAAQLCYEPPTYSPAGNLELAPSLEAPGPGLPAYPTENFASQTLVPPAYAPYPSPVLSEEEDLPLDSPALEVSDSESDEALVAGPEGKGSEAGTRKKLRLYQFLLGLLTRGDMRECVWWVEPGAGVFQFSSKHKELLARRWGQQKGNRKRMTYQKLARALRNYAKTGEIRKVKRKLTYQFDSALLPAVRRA
A further assay concerns the target T6, ELK3 (Homo sapiens, UniProt P41970 1-407).
T6 sequence: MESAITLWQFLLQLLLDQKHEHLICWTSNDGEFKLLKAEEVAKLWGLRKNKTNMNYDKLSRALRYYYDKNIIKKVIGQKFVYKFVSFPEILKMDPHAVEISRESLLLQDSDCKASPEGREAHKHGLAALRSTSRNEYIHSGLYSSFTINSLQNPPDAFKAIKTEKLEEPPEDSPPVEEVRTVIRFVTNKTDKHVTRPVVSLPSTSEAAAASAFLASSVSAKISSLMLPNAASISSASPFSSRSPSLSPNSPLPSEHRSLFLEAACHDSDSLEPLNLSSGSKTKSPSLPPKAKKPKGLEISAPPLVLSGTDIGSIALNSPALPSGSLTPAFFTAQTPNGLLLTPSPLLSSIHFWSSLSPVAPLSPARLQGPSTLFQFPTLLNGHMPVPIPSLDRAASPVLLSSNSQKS
The method, boiled down:
as §1

As to ATTGCG, the binding signal with FLI1 was 1.33 fold enrichment (6-mer frequency, TF over GST control); with ELK1, 1.06 fold enrichment (6-mer frequency, TF over GST control); with GABPA, 1.3 fold enrichment (6-mer frequency, TF over GST control); with ERG, 1.16 fold enrichment (6-mer frequency, TF over GST control); in the assay with ELF1 it was 1.27 fold enrichment (6-mer frequency, TF over GST control); in the assay with EHF it was 1.28 fold enrichment (6-mer frequency, TF over GST control). The binding signal with SPI1 is 1.44 fold enrichment (6-mer frequency, TF over GST control); with SPIB, 1.1 fold enrichment (6-mer frequency, TF over GST control); with ELK3 it was 1.27 fold enrichment (6-mer frequency, TF over GST control).

Take AACATA: the binding signal with FLI1 was 1.23 fold enrichment (6-mer frequency, TF over GST control); with ELK1, 1.26 fold enrichment (6-mer frequency, TF over GST control); in the assay with GABPA it was 1.29 fold enrichment (6-mer frequency, TF over GST control); with ERG, 1.26 fold enrichment (6-mer frequency, TF over GST control); with ELF1, 1.28 fold enrichment (6-mer frequency, TF over GST control); with EHF, 1.31 fold enrichment (6-mer frequency, TF over GST control). Further, the binding signal is 1.21 fold enrichment (6-mer frequency, TF over GST control) with SPI1; 1.22 fold enrichment (6-mer frequency, TF over GST control) in the assay with SPIB; 1.25 fold enrichment (6-mer frequency, TF over GST control) in the assay with ELK3.

In the case of CTTAAA, the binding signal is 1.12 fold enrichment (6-mer frequency, TF over GST control) with FLI1; 1.14 fold enrichment (6-mer frequency, TF over GST control) with ELK1; 1.24 fold enrichment (6-mer frequency, TF over GST control) in the assay with GABPA; 1.16 fold enrichment (6-mer frequency, TF over GST control) with ERG; 1.22 fold enrichment (6-mer frequency, TF over GST control) in the assay with ELF1; 1.2 fold enrichment (6-mer frequency, TF over GST control) with EHF. In addition, the binding signal with SPI1 was 1.22 fold enrichment (6-mer frequency, TF over GST control); with SPIB, 1.23 fold enrichment (6-mer frequency, TF over GST control); with ELK3 it was 1.08 fold enrichment (6-mer frequency, TF over GST control).

In the case of GATTCT, the binding signal is 1.28 fold enrichment (6-mer frequency, TF over GST control) in the assay with FLI1; 1.22 fold enrichment (6-mer frequency, TF over GST control) in the assay with ELK1; 1.29 fold enrichment (6-mer frequency, TF over GST control) in the assay with GABPA; 1.21 fold enrichment (6-mer frequency, TF over GST control) with ERG; 1.26 fold enrichment (6-mer frequency, TF over GST control) with ELF1; 1.26 fold enrichment (6-mer frequency, TF over GST control) with EHF. Besides, the binding signal in the assay with SPI1 is 1.3 fold enrichment (6-mer frequency, TF over GST control); in the assay with SPIB, 1.27 fold enrichment (6-mer frequency, TF over GST control); with ELK3, 1.33 fold enrichment (6-mer frequency, TF over GST control).

In the case of AAACAT, the binding signal with FLI1 was 1.53 fold enrichment (6-mer frequency, TF over GST control); with ELK1, 1.4 fold enrichment (6-mer frequency, TF over GST control); with GABPA it was 1.49 fold enrichment (6-mer frequency, TF over GST control); with ERG, 1.37 fold enrichment (6-mer frequency, TF over GST control); with ELF1, 1.5 fold enrichment (6-mer frequency, TF over GST control); with EHF, 1.43 fold enrichment (6-mer frequency, TF over GST control). For the same sequence, the binding signal in the assay with SPI1 was 1.36 fold enrichment (6-mer frequency, TF over GST control); in the assay with SPIB it was 1.48 fold enrichment (6-mer frequency, TF over GST control); with ELK3 it was 1.46 fold enrichment (6-mer frequency, TF over GST control).

As for TTGGTA, the binding signal is 1.23 fold enrichment (6-mer frequency, TF over GST control) with FLI1; 1.3 fold enrichment (6-mer frequency, TF over GST control) in the assay with ELK1; 1.22 fold enrichment (6-mer frequency, TF over GST control) with GABPA; 1.13 fold enrichment (6-mer frequency, TF over GST control) with ERG; 1.19 fold enrichment (6-mer frequency, TF over GST control) with ELF1; 1.21 fold enrichment (6-mer frequency, TF over GST control) in the assay with EHF. Besides, the binding signal in the assay with SPI1 is 1.23 fold enrichment (6-mer frequency, TF over GST control); in the assay with SPIB, 1.33 fold enrichment (6-mer frequency, TF over GST control); with ELK3 it was 1.2 fold enrichment (6-mer frequency, TF over GST control).

Take AACTAG: the binding signal in the assay with FLI1 was 1.06 fold enrichment (6-mer frequency, TF over GST control); in the assay with ELK1 it was 1.15 fold enrichment (6-mer frequency, TF over GST control); with GABPA it was 1.22 fold enrichment (6-mer frequency, TF over GST control); with ERG, 1.21 fold enrichment (6-mer frequency, TF over GST control); with ELF1 it was 1.16 fold enrichment (6-mer frequency, TF over GST control); with EHF it was 1.12 fold enrichment (6-mer frequency, TF over GST control). For the same sequence, the binding signal is 1.11 fold enrichment (6-mer frequency, TF over GST control) with SPI1; 1.07 fold enrichment (6-mer frequency, TF over GST control) in the assay with SPIB; 1.11 fold enrichment (6-mer frequency, TF over GST control) with ELK3.

As for CCTATG, the binding signal with FLI1 is 1.14 fold enrichment (6-mer frequency, TF over GST control); with ELK1 it was 1.31 fold enrichment (6-mer frequency, TF over GST control); in the assay with GABPA, 1.31 fold enrichment (6-mer frequency, TF over GST control); with ERG, 1.14 fold enrichment (6-mer frequency, TF over GST control); in the assay with ELF1, 1.27 fold enrichment (6-mer frequency, TF over GST control); with EHF it was 1.14 fold enrichment (6-mer frequency, TF over GST control). Further, the binding signal is 1.21 fold enrichment (6-mer frequency, TF over GST control) with SPI1; 1.19 fold enrichment (6-mer frequency, TF over GST control) with SPIB; 1.18 fold enrichment (6-mer frequency, TF over GST control) with ELK3.
